High-throughput results (PubChem BioAssay)
YB-1 expr inh: YB-1 expression inhibition; U2OS, qRT-PCR YB-1 vs CDIP delta delta Cp, 16 h; active compounds read high; zero = DMSO, each unit about twofold; delta delta Cp (YB-1 minus CDIP) (test concentration not listed); actives 0.37% (n = 30,000); AID 434959;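 active means delta delta Cp rounded down to an integer at or above 3, about 3 SD of DMSO wells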;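 further: higher means less YB-1 transcript or more CDIP transcript relative to DMSO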
MITF inhib: MITF inhibition; TRPM1 promoter luciferase, luminescence, 24 h; actives 0.28% (n = 37,000); AID 2240; inhibition, % (test concentration not listed); in the data active means inhibition above about 85%; inconclusive means no clear call, values can overlap the other calls; inactive means below about 68%;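 further: human melanocyte line stably carrying TRPM1 promoter luciferase reporter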
Shh pathway inh: blocks Sonic Hedgehog signaling; inhibition, % (no concentration beside the values); actives 2.1% (n = 22,000); Shh-LIGHT2 Gli-luciferase reporter, 30 h; AID 2313;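 active means mean inhibition across valid replicates above about 65%, limit read from the data; inconclusive means mean under the limit, yet half or more replicates past it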;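 further: pathway switched on by Shh-conditioned medium diluted 1 in 25 in low serum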
NOMO-1 viab: STK33 inhibitor candidate reducing NOMO-1 cell viability. NOMO-1 AML viability, CellTiter-Glo luminescence, 72 h. inhibition, % (no concentration beside the values). actives 7.5% (n = 37,000). AID 2330; in the data active means inhibition above about 80%; inconclusive means no clear call, values can overlap the other calls
PD-1 reverse act: activators reversing PD-1 mediated T-cell inhibition. primary human CD4 T cells, PD-L1 beads, CellTiter-Glo 96 h. activation, % (concentration not given with the values). 29,000 tested, under 10 active. AID 2316; call rule not given here;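 further: 0% = median vehicle wells and 100% = positive control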
Active calls of the source: *; u = inconclusive; x = not tested or not shown. This is a sample that favours compounds with a hit; in the whole collection about 7.4% have one here.

SMILES	YB-1 expr inh	MITF inhib	Shh pathway inh	NOMO-1 viab	PD-1 reverse act
COc1ccc(CN(C)C[C@@H]2OCCCC[C@@H](C)Oc3ccc(NC(=O)Nc4ccc(C(F)(F)F)cc4)cc3C(=O)N([C@H](C)CO)C[C@@H]2C)cc1	0.037	-5	21	113*	-5
NC[C@@H]1O[C@H](c2ccccc2)Cc2c1ccc(O)c2O	-0.13	13	35	112*	x
O=c1c(Cc2ccccc2OCc2ccccc2)coc2ccccc12	-0.27	17	93*	40	0
COc1ccc(CN(C)C[C@@H]2Oc3c(NC(=O)C4CCCCC4)cccc3C(=O)N([C@@H](C)CO)C[C@H]2C)cc1	-0.29	19	12	98*	-7
C[C@@H]1CN([C@@H](C)CO)C(=O)c2cccc(NC(=O)Nc3ccccc3)c2O[C@@H]1CN(C)Cc1ccc(Cl)c(Cl)c1	-0.2	-13	14	116*	-3
C[C@H](CO)N1C[C@H](C)[C@@H](CN(C)Cc2ccc(-c3ccccc3)cc2)Oc2c(NC(=O)C3CC3)cccc2C1=O	0.73	37	31	89*	x
Cc1noc(C)c1S(=O)(=O)Nc1ccc2c(c1)CC(=O)N([C@@H](C)CO)C[C@H](C)[C@H](CN(C)Cc1ccc(Cl)c(Cl)c1)O2	0.083	-6	30	u	-4
Cn1c(=O)c2c(nc(NCC(O)c3ccccc3)n2Cc2ccc(F)cc2)n(C)c1=O (configuration not stated)	x	41	x	95*	-7
O=S(=O)(c1cccc(-c2nnc(-c3ccccc3)o2)c1)N1CCCC1	-0.14	-73	-84	59	-1
C[C@H]1CN([C@@H](C)CO)C(=O)Cc2cc(NC(=O)Cc3cn(C)c4ccccc34)ccc2O[C@H]1CN(C)Cc1ccc(C(F)(F)F)cc1	-0.14	28	7	83*	x
C[C@@H]1CN([C@@H](C)CO)C(=O)c2cc(NS(=O)(=O)c3cccs3)ccc2O[C@@H]1CN(C)Cc1ccc(C(=O)Nc2ccccc2N)cc1	-0.52	27	x	111*	-3
CCOc1ccc(NC(=O)CSc2nc(N)c3c4c(sc3n2)COC(C)(C)C4)cc1	x	-17	x	-2	x
COc1ccc(C(=O)N(CC#N)CC#N)cc1	-0.069	-12	-15	-20	0
C[C@@H]1CN([C@@H](C)CO)C(=O)c2cc(NC(=O)Nc3ccc(C(F)(F)F)cc3)ccc2O[C@@H]1CN(C)Cc1ccc(Cl)c(Cl)c1	0.44	18	-8	108*	1
C[C@@H]1CN([C@H](C)CO)C(=O)c2cc(NC(=O)Nc3ccc(F)cc3)ccc2O[C@@H]1CN(C)Cc1ccc(C(=O)Nc2ccccc2N)cc1	0.28	-7	x	107*	-3
Cc1ccccc1CN1C(=O)C(O)(CC(=O)c2ccncc2)c2cc(Cl)ccc21 (configuration not stated)	x	16	x	129*	-7
Cc1ccc(-n2c(C)nnc2SCC(=O)Nc2c(C)cccc2C)cc1C	x	-16	x	20	-3
C[C@@H]1CN([C@H](C)CO)C(=O)c2cc(NC(=O)Nc3ccc(C(F)(F)F)cc3)ccc2O[C@@H]1CN(C)Cc1ccc(C(=O)Nc2ccccc2N)cc1	-0.18	-22	x	102*	-2
Cc1nn(-c2cc(Cl)ccc2Cl)c(N)c1-c1nc(-c2ccccc2)cs1	-0.072	-5	x	27	0
COc1cc(-c2coc3cc(OCc4ccccc4)c(OC)c(O)c3c2=O)cc(O)c1OC	0.2	-31	31	28	x
CSC1=NC2(CCCCC2)NC2=C1CCCC2	-0.19	-10	-14	20	7
C[C@H](CO)N1C[C@H](C)[C@H](CN(C)Cc2ccc(Oc3ccccc3)cc2)Oc2c(NC(=O)C3CCCCC3)cccc2C1=O	0.73	9	39	109*	-2
Cc1cc(C)c(C#N)c(SCc2cc(=O)[nH][nH]2)n1	-0.39	-6	-13	27	-3
COc1ccc(NC(=O)Nc2ccc3c(c2)C(=O)N([C@@H](C)CO)C[C@H](C)[C@H](CN(C)Cc2ccc(C(=O)Nc4ccccc4N)cc2)O3)cc1	-0.13	-28	x	50	1
COc1ccc(-c2cc(=O)oc3cc(OC(C(=O)O)c4ccccc4)ccc23)cc1 (configuration not stated)	x	-8	x	3	2
CCOC(=O)c1ccc(NC(=O)CSc2nc(C)cc(C(F)(F)F)n2)cc1	x	17	x	25	x
COc1ccc(N(CC(=O)Nc2ccc(F)c(F)c2)S(C)(=O)=O)cc1Cl	x	-6	x	22	0
CCc1cccc(OCC(=O)Nc2ccccc2C(N)=O)c1	x	-67	x	52	-4
Cc1ccc(OCC(=O)Nc2ccc3oc(-c4ccccc4C)nc3c2)cc1C	x	-82	x	0	1
